Reference: ChEMBL document CHEMBL3988442, “University of Dundee, Small-Polar-MMV Screening Library” (2021)
Hit rate of the full screen: of about 48,000 compounds, about 13,000 (27%) showed an effect of 50% or more. Some of the results follow.

The compounds below were run on Wolbachia pipientis (assay: Anti-Wolbachia Cell-Based Screen). Conditions: 5 µM.
Format: functional
Design: scale not given: in the data most compounds retested in dose-response had high values
For `Cc1nc(NC(=O)CN2CCOC(Cn3cccn3)C2)sc1C` (stereo unspecified), the “Percent Effect” value was -8.379%.
`Cc1nc(C)c(CNCc2nnc3n2CCCC3C(F)(F)F)s1` (stereo unspecified) was tested, and the “Percent Effect” value was -2.721%.
For `Cn1c(CN2CCCc3cc(F)cc(F)c32)cc(=O)n(C)c1=O`, the “Percent Effect” value was 98.13%.
In the case of `CCn1cc(NC(=O)NCC(O)CN2CCCCC2)cn1` (stereo unspecified), the “Percent Effect” value is reported as -8.278%.
With `CSCC(=O)N1CCCC(n2ccnc2C(C)C)C1` (stereo unspecified) the “Percent Effect” value was -4.829%.
In the case of `Cc1ccc(C(CNC(=O)c2cc(CC(C)C)nn2C)N(C)C)cc1` (stereo unspecified), the “Percent Effect” value is reported as -5.66%.
For `Cc1occc1C(=O)N1CCC2(CCCN(CC3CC3)C2=O)C1` (stereo unspecified), the “Percent Effect” value was -3.086%.
For `CS(=O)(=O)NCc1cc(=O)n2c(n1)CN(CC1CC1)CCC2.O=C(O)C(F)(F)F`, the “Percent Effect” value was 110.4%.
In the case of `O=C(NC[C@]1(O)CN(Cc2ccc(F)cc2)C[C@H]1O)c1ccccn1`, the “Percent Effect” value is reported as 127.5%.
With `CCC(SC)C(=O)N1CCC(n2cccn2)CC1` (stereo unspecified) the “Percent Effect” value was -7.031%.
With `COc1cnc(C2(O)CCN(C(=O)c3ccco3)CC2)c(OC)n1` the “Percent Effect” value was 113.8%.
With `CCN(CC)C(CNS(=O)(=O)c1ccc(C(=O)NC)cc1)c1ccco1` (stereo unspecified) the “Percent Effect” value was 0.6188%.
With `Cn1cc(CN2CCC[C@]3(C(=O)O)CN(c4ncccn4)C[C@@H]3C2)cn1.O=C(O)C(F)(F)F` the “Percent Effect” value was 8.279%.
`Cc1cc(NCCS(C)(=O)=O)nc2ccccc12` was tested, and the “Percent Effect” value was 2.58%.
For `Cc1[nH]ccc1C(=O)N(C)C1CC(=O)N(Cc2ccccc2)C1=O` (stereo unspecified), the “Percent Effect” value was -3.858%.
`COc1ccc(C2CCCCCN2Cc2cn(C)nc2C)cc1` (stereo unspecified) was tested, and the “Percent Effect” value was 97.09%.
With `O=C(c1ccccc1F)N1CCN(CCCn2cncn2)CC1` the “Percent Effect” value was -12.58%.
With `Cc1occc1C(=O)N1CCC2(CCN(C(=O)c3cccnc3)C2)CC1.O=C(O)C(F)(F)F` the “Percent Effect” value was 124.8%.
In the case of `Cl.Cl.NCC(=O)N1CCCC(c2ccnc(Nc3cnccn3)n2)C1` (stereo unspecified), the “Percent Effect” value is reported as 138.9%.
`CCS(=O)(=O)N1C[C@H]2CN(Cc3cccc(C)c3)C(=O)[C@H]2C1` was tested, and the “Percent Effect” value was 103%.
For `CC(NC(=O)c1ccc(CS(C)(=O)=O)o1)c1ccc(F)c(F)c1` (stereo unspecified), the “Percent Effect” value was -18.18%.
With `CCN(C)C(=O)CN1CCC(c2cc(N3CCOCC3)nc(C)n2)CC1` the “Percent Effect” value was 11.68%.
With `NC1(c2nc(-c3ccccc3)cc(=O)[nH]2)CCCC1` the “Percent Effect” value was -3.244%.
For `O=C(Cn1ccnc1)N1C[C@@H]2CC[C@H](Oc3ccccc3Cl)[C@@H]2C1`, the “Percent Effect” value was -8.109%.
`CCc1noc(C)c1C(=O)NCCCC(CC)(CC)C1OCCO1` was tested, and the “Percent Effect” value was -8.501%.
In the case of `CC(NC(=O)N1CCc2ccccc21)c1nncn1C` (stereo unspecified), the “Percent Effect” value is reported as -4.094%.
With `CN(Cc1cnc(N)nc1)C(=O)C1CCN(C(=O)C2CCCC2)CC1` the “Percent Effect” value was -2.189%.
With `c1ccc(CCN2CCOC(CNc3cccnn3)C2)nc1` (stereo unspecified) the “Percent Effect” value was 95.59%.
With `O=C(c1cccs1)N1CCCn2cnc(COCC3CC3)c2C1` the “Percent Effect” value was 6.591%.
For `O=C(c1cncc(F)c1)N1CCC(c2ncc[nH]2)CC1`, the “Percent Effect” value was 103.6%.
For `CSc1nnc(C2CCN(C(=O)N3CCOCC3)CC2)n1C(C)C`, the “Percent Effect” value was 91.83%.
For `COc1ccccc1CN(Cc1nc(CC(C)C)no1)C1CC1`, the “Percent Effect” value was 68.8%.
`Cc1ccc(-c2nc(CC(=O)NCC3CCCOC3)cs2)o1` (stereo unspecified) was tested, and the “Percent Effect” value was 16.72%.
For `CCCN(Cc1ccccc1C)C(CC)CO` (stereo unspecified), the “Percent Effect” value was 3.002%.
`O=C(CCc1ccccc1)C1CCCN(C(=O)c2ncc(F)cc2F)C1` (stereo unspecified) was tested, and the “Percent Effect” value was -13.78%.
For `COc1c(CNCc2ccc(N(C)C)nc2)c(C(C)C)nn1C`, the “Percent Effect” value was -3.12%.
For `CCCC(=O)N1CCN(CCN(C)C)c2nc(C)ccc2C1.O=C(O)C(F)(F)F.O=C(O)C(F)(F)F`, the “Percent Effect” value was -16.06%.
For `CCN1CCC(CNCc2cc(C)ccc2OC)C1` (stereo unspecified), the “Percent Effect” value was 23.09%.
For `Cc1ccc(CN(C)C)cc1NC(=O)C1CC1`, the “Percent Effect” value was -4.043%.
`O=c1[nH]nc2nc(N3CCCC3)ccn12` was tested, and the “Percent Effect” value was -11.65%.
With `CC(=O)N1CCC2(CC1)CN(C)CC[C@H]2C(F)(F)F.Cl` the “Percent Effect” value was -1.973%.
With `Cc1nc(-c2ccoc2)n(CC(=O)NCC(C)C)c1C` the “Percent Effect” value was 121.2%.
`CN(C)C(=O)CCN1CC(c2ccccc2)(c2ccccc2)CCC1=O` was tested, and the “Percent Effect” value was -7.363%.
With `CCOCCCn1c(NC(=O)c2cc(C)on2)nc2ccccc21` the “Percent Effect” value was 95.91%.
With `Cn1ccc(CN2CCC3(CC2)CC(Nc2cnccn2)CO3)n1.O=C(O)C(F)(F)F` (stereo unspecified) the “Percent Effect” value was 4.568%.
With `CCn1ccnc1CNc1nccc(-c2c(C)nn(C)c2C)n1` the “Percent Effect” value was -9.163%.
For `Cl.O=C(C1CCCCC1)N1CCC2(CC1)CNCc1ccccc12`, the “Percent Effect” value was 2.33%.
`O=C1N(c2ccsc2)CCC12CCCN(c1ccccn1)C2` (stereo unspecified) was tested, and the “Percent Effect” value was 116.3%.
With `CC(=O)c1cc(C(=O)N2CCC3(CC2)Nc2ccccc2NC3=O)cs1` the “Percent Effect” value was 16.29%.
For `COCC1COCCC12CCN(Cc1nccs1)CC2.O=C(O)C(F)(F)F` (stereo unspecified), the “Percent Effect” value was 97.2%.
`CCc1ccc(CN2CCc3ncnc(-c4cccnc4)c3CC2)o1.O=C(O)C(F)(F)F.O=C(O)C(F)(F)F` was tested, and the “Percent Effect” value was 106.1%.
For `COc1ccc(F)c(-c2cc(C)nc(N)n2)c1`, the “Percent Effect” value was -7.785%.
`O=C(O)C(F)(F)F.O=C(O)C(F)(F)F.O=C(c1c[nH]cn1)N1CCC(F)(F)C2(CCN(c3ccccn3)C2)C1` (stereo unspecified) was tested, and the “Percent Effect” value was 6.098%.
In the case of `CCNC(=O)NC(=O)CSC(C)c1c(F)cccc1F` (stereo unspecified), the “Percent Effect” value is reported as 4.576%.
With `Cc1nc(-c2ccccc2)c(C(=O)N2CCC3(CC(=O)NC3=O)C2)s1` (stereo unspecified) the “Percent Effect” value was -0.3979%.
With `CN(C)CC1CN(Cc2cc(Cl)cc3cccnc23)CCO1` (stereo unspecified) the “Percent Effect” value was -1.777%.
`CNc1ccc(CC2CCCN(C(=O)c3c(C)noc3C)C2)nn1` (stereo unspecified) was tested, and the “Percent Effect” value was 118%.
For `CCc1ccc2nc(C)cc(C(=O)N[C@@H]3CNC[C@H]3O)c2c1`, the “Percent Effect” value was -12.87%.
For `CCOC(=O)N1CCN(c2nc(NC)c3ccccc3n2)CC1`, the “Percent Effect” value was -5.868%.
In the case of `COCCNC(=O)NCCc1cccc(OC)c1O`, the “Percent Effect” value is reported as -1.079%.
In the case of `CN1CCC/C1=N\S(=O)(=O)c1ccc(NC(=O)Cc2cccs2)cc1`, the “Percent Effect” value is reported as 91.75%.
For `N#CC1(NC(=O)Cn2nnc(-c3cc4ccccc4o3)n2)CCCC1`, the “Percent Effect” value was 6.129%.
`CN1CCC2(CCC1=O)CCN(C(=O)Cc1ccc(O)c(F)c1)CC2` was tested, and the “Percent Effect” value was 0.2124%.
In the case of `Cc1nc(CN2CCCC(CCc3cccc(C(F)(F)F)c3)C2)co1` (stereo unspecified), the “Percent Effect” value is reported as -5.657%.
`Cc1nc(N2CCOCC2)nc2c1CN(C(=O)Cc1ccccn1)CC2` was tested, and the “Percent Effect” value was 6.226%.
For `Cn1cc(Cl)cc1C(=O)N1CCC2(CCCN(CC3CC3)C2=O)C1` (stereo unspecified), the “Percent Effect” value was -20.81%.
With `COCC(Nc1ncnc2sc(C(=O)O)c(C)c12)c1ccnn1C` (stereo unspecified) the “Percent Effect” value was 6.074%.
In the case of `CC(=O)NCC(=O)N1CCn2cc(CN(C)Cc3ccco3)nc2C1.O=C(O)C(F)(F)F`, the “Percent Effect” value is reported as -4.865%.
With `O=C(C1CCOCC1)N1CC[C@@](O)(c2ccccc2)[C@H]2CCCC[C@@H]21` the “Percent Effect” value was 1.669%.
In the case of `CC(C)(C)c1cn(CC2CCCN(c3cnc4ccccc4n3)C2)nn1` (stereo unspecified), the “Percent Effect” value is reported as 0.2574%.
`Cn1cccc(NC(=O)N2CCC(Cc3ccccc3)C2)c1=O` (stereo unspecified) was tested, and the “Percent Effect” value was 25.6%.
For `COc1ccccc1OC1CCN(C(=O)c2cnc(C)s2)CC1`, the “Percent Effect” value was 3.926%.
For `COC[C@@H]1CCCN1C(=O)c1cc(-c2cccc(OC)c2)n[nH]1`, the “Percent Effect” value was -18.68%.
In the case of `COc1cccc(CCN2C[C@H]3CCNCC[C@H]3S2(=O)=O)c1.O=C(O)C(F)(F)F`, the “Percent Effect” value is reported as 12.24%.
`Cc1cc(-c2cnc(NC3CCCC3)nc2-c2ccc(C)o2)on1` was tested, and the “Percent Effect” value was 122.4%.
`Cc1cc(C)n(CC(=O)N2CCC(c3ccn4nccc4n3)CC2)n1` was tested, and the “Percent Effect” value was 104.2%.
With `CCCN(CC(F)F)c1cc(COC)nc2ncnn12` the “Percent Effect” value was -12.24%.
With `c1ccc(CN2CCOC[C@H]2c2nc(-c3ccncc3)c[nH]2)nc1` the “Percent Effect” value was -4.896%.
`COCCOc1ccccc1C(=O)NCCN(C)C(C)C` was tested, and the “Percent Effect” value was 86.22%.
In the case of `NC(=O)CSc1ccccc1NC(=O)C1CCCC1`, the “Percent Effect” value is reported as 99.94%.
For `Cc1ccc(-c2ccnc(N[C@H]3COC[C@@H]3N3CCCC3)n2)c(C)n1`, the “Percent Effect” value was -11.11%.
For `O=C(O)C(F)(F)F.O=C(O)C(F)(F)F.c1ccc(CN2CCC3(CC2)CC(Oc2cccnc2)C3)nc1`, the “Percent Effect” value was -13.53%.
`O=C(Nc1cc(-c2ccccc2)on1)N1CCN(CCO)CC1` was tested, and the “Percent Effect” value was -8.087%.
In the case of `CCOC[C@H]1CC[C@H]2[C@H](CCN2C(=O)c2cnccn2)O1`, the “Percent Effect” value is reported as 103.2%.
In the case of `COc1cccc(N2CCN(C(=O)[C@H](O)C3CCCCC3)CC2=O)c1`, the “Percent Effect” value is reported as -19.32%.
With `COc1ccc(Oc2ncccc2NC(=O)N2CCOC(C)C2)cc1` (stereo unspecified) the “Percent Effect” value was 2.088%.
`CCCC(=O)N1CCCC(c2cc3cccnc3c(O)n2)C1` (stereo unspecified) was tested, and the “Percent Effect” value was 167%.
With `COc1ccccc1CC(C)(C)NC(=O)CNS(C)(=O)=O` the “Percent Effect” value was -9.621%.
`Cc1cc(NCCNS(=O)(=O)c2cccc(Cl)c2)nc(C)n1` was tested, and the “Percent Effect” value was 15.59%.
For `NC(=O)C1CCN(CC(=O)NCCc2c(F)cccc2F)CC1`, the “Percent Effect” value was -5.279%.
In the case of `Cc1cc(N2CCCN(C(=O)Cc3csc(C)n3)CC2)ccn1`, the “Percent Effect” value is reported as -22.63%.
For `COCCOCCNS(=O)(=O)C1CS(=O)(=O)c2ccccc21` (stereo unspecified), the “Percent Effect” value was 2.377%.
With `CN(C)S(=O)(=O)N1CCC2(CC1)CC(OCC1CC1)CO2` (stereo unspecified) the “Percent Effect” value was -4.528%.
`CSc1ccccc1C(=O)NCc1cc2n(n1)CCCN(CC(C)C)C2` was tested, and the “Percent Effect” value was -7.136%.
With `Cc1nc(C2CCCNC2)cc(N(C)CCc2cn[nH]c2)n1` (stereo unspecified) the “Percent Effect” value was 4.214%.
`CCc1cc(CNC(=O)Nc2cc(F)cc(N3CCCC3)c2)on1` was tested, and the “Percent Effect” value was -27.71%.
With `CC(C)c1cc(N2CCC(NS(C)(=O)=O)C2)nc(C(C)C)n1` (stereo unspecified) the “Percent Effect” value was 107.7%.
`COC(=O)C(C)(C)NC(=O)c1cnc(C(C)(C)C)s1` was tested, and the “Percent Effect” value was -1.472%.
In the case of `CS(=O)(=O)NC[C@H]1Cn2c(-c3ccc(Cl)cc3)cnc2CO1`, the “Percent Effect” value is reported as -25.96%.
For `CN1CCN(S(C)(=O)=O)c2cc(F)ccc21`, the “Percent Effect” value was -2.725%.
`NC(=O)c1cccc(CCNC(=O)N2Cc3ccccc3C2)c1` was tested, and the “Percent Effect” value was 2.881%.
